# Assay results: PMC4336329 (PLoS ONE, 2015)
# About 2,200 (0.71%) of roughly 310,000 compounds showed an effect of 50% or more. Effects have a minus sign here. This excerpt belongs to a sample that is enriched for strong results.
# Molecular target: human ether-à-go-go-related gene (hERG) potassium channel (human, UniProt Q12809)
# Test: primary screen, population patch clamp on CHO cells stably expressing hERG; higher = less effect of the substance
# Chain of human ether-à-go-go-related gene (hERG) potassium channel (Q12809 whole entry, looked up): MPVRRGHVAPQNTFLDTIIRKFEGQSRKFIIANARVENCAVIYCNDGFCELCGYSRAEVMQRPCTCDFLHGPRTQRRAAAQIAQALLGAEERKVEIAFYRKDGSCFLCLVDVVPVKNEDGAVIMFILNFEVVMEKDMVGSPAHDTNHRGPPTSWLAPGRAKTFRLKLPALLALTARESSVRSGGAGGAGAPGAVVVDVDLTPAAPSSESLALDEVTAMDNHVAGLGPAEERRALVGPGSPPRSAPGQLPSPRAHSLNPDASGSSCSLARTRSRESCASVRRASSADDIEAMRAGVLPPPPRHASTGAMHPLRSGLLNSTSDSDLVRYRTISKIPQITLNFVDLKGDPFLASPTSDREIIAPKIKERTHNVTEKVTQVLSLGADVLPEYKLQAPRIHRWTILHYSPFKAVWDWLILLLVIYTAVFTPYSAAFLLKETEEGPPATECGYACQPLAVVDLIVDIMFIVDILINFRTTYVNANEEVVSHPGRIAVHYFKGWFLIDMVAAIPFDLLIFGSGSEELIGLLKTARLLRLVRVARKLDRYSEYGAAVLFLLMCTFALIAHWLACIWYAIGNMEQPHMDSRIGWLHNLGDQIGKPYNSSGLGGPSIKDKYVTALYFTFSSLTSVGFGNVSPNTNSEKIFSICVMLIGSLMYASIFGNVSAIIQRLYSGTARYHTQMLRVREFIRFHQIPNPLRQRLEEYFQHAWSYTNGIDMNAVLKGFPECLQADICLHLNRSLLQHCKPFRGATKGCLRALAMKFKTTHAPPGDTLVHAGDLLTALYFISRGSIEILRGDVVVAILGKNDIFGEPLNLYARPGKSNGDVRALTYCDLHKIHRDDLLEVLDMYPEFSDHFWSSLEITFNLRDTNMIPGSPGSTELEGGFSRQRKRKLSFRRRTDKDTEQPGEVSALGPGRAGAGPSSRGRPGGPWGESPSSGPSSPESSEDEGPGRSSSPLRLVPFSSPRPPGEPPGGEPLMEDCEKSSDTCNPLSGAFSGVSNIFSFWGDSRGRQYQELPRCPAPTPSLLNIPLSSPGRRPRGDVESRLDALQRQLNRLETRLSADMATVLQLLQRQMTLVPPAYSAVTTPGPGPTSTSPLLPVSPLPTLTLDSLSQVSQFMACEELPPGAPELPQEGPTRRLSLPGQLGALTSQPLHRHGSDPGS
row,SMILES,"hERG current change (%, negative = inhibition) at 1uM [%]"
1,CCOC(=O)C1(CC2CC2)CCN(Cc2ccc(OC)cc2F)CC1,-73.3
2,O=C(CCNS(=O)(=O)c1cccs1)N1CCN(c2cccc(C(F)(F)F)c2)CC1,-2.16
3,Cc1ccc2c(c1)N(C(=O)CCC(=O)NCCCN1CCN(C)CC1)CCO2,7.21
4,O=C(O)CC1(CC(=O)Nc2ccc(C(F)(F)F)cc2)CCCC1,15.6
5,Nc1nc(CN2CCc3ccccc3C2)nc(Nc2ccccc2)n1,-10.8
6,COc1ccc(C(=O)C2CCCN(Cc3cccn3-c3cccnc3)C2)cc1OC (stereo not drawn),-34.9
7,Cc1ccc(-c2csc3ncnc(N4CCN(C)CC4)c23)cc1C,10.8
8,CC1(c2ccc(OC(F)F)cc2)NC(=O)N(CC(=O)Nc2ccccc2)C1=O (stereo not drawn),-26.2
9,O=C(NCCS(=O)(=O)N1CCN(c2ccccc2F)CC1)C1CC(=O)N(c2ccc(F)cc2)C1 (stereo not drawn),5.78
10,CCOC(=O)C1(CCOc2ccccc2)CCN(Cc2ccc(O)cc2)CC1,-84.8
11,CCN1C(=O)C(CC(=O)Nc2ccc(F)cc2)N(CCCN2CCN(c3ccc(F)cc3)CC2)C1=S (stereo not drawn),0.806
12,COc1ccccc1NCC(=O)N/N=C/c1cccnc1,4.49
13,OCC1(Cc2ccc(Cl)cc2)CCN(Cc2ccccc2F)CC1,-18.4
14,CCOc1cccc2sc(N(CCCN(C)C)C(=O)c3ccc(C(=O)c4ccccc4)cc3)nc12.Cl,-29.5
15,COc1ccc(CCn2c(SCCN3CCCCC3)nc3ccccc3c2=O)cc1OC,-8.22
16,CC(C)N(C)CCOC(=O)/C=C/c1ccccc1.Cl,12
17,COc1ccccc1CC(=O)N1CCN(c2ccc([N+](=O)[O-])cc2)CC1,-8.15
18,COc1ccc(CC2(CO)CCN(Cc3ccncc3)CC2)cc1,7.36
19,CCOCCCn1c(=N)c(S(=O)(=O)c2ccccc2)cc2c(=O)n3cc(C)ccc3nc21,11.3
20,CCN(CC)CCN(C(=O)c1ccc([N+](=O)[O-])cc1)c1nc2c(OC)cccc2s1.Cl,-53.4
21,CCOc1ccc2nc(N3CCC(C(=O)N4CCN(C(=O)c5ccco5)CC4)CC3)sc2c1,-89.3
22,CCN(CC)CCCNC(CC(=O)Nc1cccc([N+](=O)[O-])c1)C(=O)O (stereo not drawn),3.62
23,COC(=O)c1cc(Br)c(=O)n(-c2ccc(F)cc2)c1,-70.1
24,CCN(CC)CCSc1nnc2c3ccccc3n(Cc3ccccc3)c2n1,-73.4
25,CC(NC(=O)c1ccccc1Cl)c1ccc(-n2ccnc2)cc1 (stereo not drawn),-1.53
26,CCOC(=O)C1(Cc2ccc(Cl)cc2)CCN(C(=O)c2cscn2)CC1,-12.4

row,SMILES,"hERG current change (%, negative = inhibition) at 1uM [%]"
1,Cn1c(=O)n(C)c2cc(NC(=O)CSc3nnc(-c4ccccc4O)n3-c3ccccc3)ccc21,6.95
2,CCc1ccc(CNC(=O)CCCC(=O)n2nc(C)c3ccccc32)cc1,16.1
3,O=C(c1ccc(F)cc1)N1CCN(C(=O)c2ccc([N+](=O)[O-])cc2)CC1,-13.7
4,Cc1[nH]n(-c2ccccc2)c(=O)c1C=Nc1ccc(S(=O)(=O)Nc2nccs2)cc1,12.2
5,O=C(COc1ccc(Cl)cc1Cl)Nc1nc2n(n1)C(c1ccccc1)CC(=O)N2 (stereo not drawn),1.52
6,O=S(=O)(NCC(c1cccnc1)N1CCN(Cc2ccccc2)CC1)c1ccccc1 (stereo not drawn),-52.4
7,CCOc1ccccc1NC(=O)C(NCC1(N2CCCCC2)CCCCC1)c1ccccc1.O=C(O)C(=O)O (stereo not drawn),-57.4
8,COc1ccc(N2C(=O)C3CCCN3C2c2ccc(F)cc2)cc1Cl (stereo not drawn),8.28
9,O=C(c1nc2ccccn2c1CN1CCC(Cc2ccccc2)CC1)N1CCCC1,-54.2
10,OCCC1CN(Cc2cccn2-c2ccccn2)CCN1C1CCCC1 (stereo not drawn),3.68
11,Nc1c(-c2ccc(Cl)cc2)cnc2c(-c3ccccc3)cnn12,18.5
12,COC(=O)c1[nH]c2ccc(Cl)cc2c1NC(=O)CCN1CCOCC1,9.37
13,COc1ccc(CNCCc2ccc(Cl)cc2Cl)cc1,13.2
14,COc1ccccc1C(=O)Nc1nnc(S(=O)(=O)N2CCC(C)CC2)s1,12.4
15,CCN(C(=O)CSc1nc2ccccc2c(=O)n1Cc1ccc(C)cc1)C1CCS(=O)(=O)C1 (stereo not drawn),-71.4
16,Cc1ccsc1/C=N/n1c(-c2ccncc2)n[nH]c1=S,19.8
17,COC(=O)c1[nH]c2cccc(OC)c2c1NC(=O)CCN1CC(C)CC(C)C1 (stereo not drawn),-4.14
18,O=C(CN(C(=O)CNC(=O)c1cccs1)c1ccc2c(c1)OCCO2)NC1CCCC1,-3.99
19,COc1ccc(CN2CCN(Cc3ccc(C)cc3)C(CCO)C2)cc1OC (stereo not drawn),-13.3
20,CCCCn1c(NC(=O)c2ccc(Br)o2)c(C(=O)OCC)c2nc3ccccc3nc21,-17.9
21,CCN(CC)CCCNC(=O)CNC(=O)c1nn(-c2ccc(OC)cc2)c(=O)c2ccccc12,17.5
22,COc1ccc(CN2CCOCCOCCOCC2)cc1,-21.8
23,CCCOC(=O)C[N+](C)(C)CCOC1CC2CCC1(C)C2(C)C.[Br-] (stereo not drawn),11.2
24,Cn1c(=O)c2c(nc(SCCN3CCOCC3)n2Cc2ccccc2)n(C)c1=O,-5.7
25,Cc1ccc(/C=C(\NC(=O)c2ccc(C)cc2)C(=O)NCCCn2ccnc2)cc1,-87
